# Measurements published in PubChem BioAssay.
# Values joined by “and” are separate entries in the source; they are usually repeats but may differ in a detail not shown here. Identical values can stand only once. Results filed as inconclusive are left out. Some compounds were tested as several samples or in several runs, with calls that do not always agree. Active and inactive are the calls of the source.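 The calls were made as follows, unless noted: active = z-score of at least 1.8 in each of two replicates, scored against plate mean and spread of sample wells; inactive = the rest.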
# Assays:
# [1] = stimulators of nuclear beta-catenin in C2C12, primary screen, imaging, WNT3A-conditioned medium, mouse C2C12, NPC library (AID 1117326; in the data active = nuclear beta-catenin stimulation mostly above about 4.2%, no sharp cut-off; inactive = mostly below about 10%; also: reference of the scale not given here); details: stronger effect = higher value
# [2] = stimulators of insulin release from INS-1E, primary screen, cell-based, 5 mM glucose, NPC library (AID 1117329;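 active = compound raises insulin release from rat beta cells at 5 mM glucose, no numeric limit stated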; also: reference of the scale not given here); details: rat INS-1E insulin secretion, at 10 µM, stronger effect = higher value
# [3] = growth inhibition of GSK3B-pretreated HCT116 cells – cell-based, CellTiter-Glo, 0.2 to 20 µM (AID 1117336;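 active = compounds lowering colon cancer cell viability after pretreatment blocking the GSK3B kinase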); details: HCT116 viability after GSK3B inhibitor, at 20 µM, stronger effect = higher value
# [4] = inhibition of endothelial tube formation, primary screen, imaging, VEGF stimulated, CD31 staining, tube area, NPC library (AID 1117340;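 active = compound that reduces growth-factor-driven endothelial tube area in a mixed cell culture, no cutoff stated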); details: VEGF-stimulated ADSC/ECFC co-culture, at 10 µM, stronger effect = higher value
# [5] = glucagon-like peptide 1 release enhancers, primary assay, NCI-H716 cell line, NPC library (AID 1117341;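 active = compound raises GLP1 secretion from the human gut endocrine cells, with no numeric limit stated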; also: reference of the scale not given here); details: NCI-H716 cells, at 10 µM, stronger effect = higher value
# [6] = HCT116 colon cancer cell growth inhibition, primary screen, CellTiter-Glo luminescence, NPC library (AID 1117342;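 active = compounds that lower survival of HCT116 colon cancer cells in the luminescence readout, no numeric limit stated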); details: at 20 µM (top of the series)
# [7] = CellTiter-Glo luminescent readout of SW480 viability loss, NPC library primary (AID 1117343;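 active = compounds that lower viability of the colon cancer cells in the luminescence readout, with no numeric limit stated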); details: CellTiter-Glo luminescence; at 20 µM (top of the series) unless noted
# [8] = decreased DLD-1 cellular survival, CellTiter-Glo luminescent readout, NPC compound collection, primary HTS (AID 1117346;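 active = compounds that lower survival of DLD-1 colon cancer cells in the luminescence readout, no cutoff given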); details: DLD-1 viability, CellTiter-Glo luminescence; at 20 µM (top of the series)
# [9] = tested on: Aerobactin synthetase IucA (Klebsiella pneumoniae); assay: IucA aerobactin synthetase inhibitors, biochemical, Tocris library, absorbance (AID 1345561; call rule not given here;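 also: 100% = enzyme without compound and 0% = no enzyme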); details: purified IucA enzyme assay, absorbance (OD) read-out; stronger effect = lower value;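 tested at 8 µM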
# [10] = growth inhibition of DIPG glioma cells, dose response, cell-based, SU-DIPG-XIII, MIPE4.0, CellTiter-Glo, qHTS (AID 1347061; cut-off not given, nearly all actives have AC50 up to about 37 µM;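 also: cells exposed to compound for 48 hours before readout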); details: SU-DIPG-XIII viability, CellTiter-Glo ATP luminescence
# [11] = growth inhibition of DIPG glioma cells, dose response, cell-based, JHH-DIPG-1, MIPE4.0, CellTiter-Glo, qHTS (AID 1347062; cut-off not given, nearly all actives have AC50 up to about 27 µM); details: JHH-DIPG-1 viability, CellTiter-Glo ATP luminescence
# [12] = SU-DIPG-XXV glioma cell viability, MIPE5.0 library, qHTS (AID 1347068; cut-off not given, nearly all actives have IC50 up to about 30 µM)
# [13] = sensitizers of A549 cells to miR-34 induction, primary screen, imaging, A549 dox-inducible miR-34, nuclei and caspase counts (AID 1347080;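 active = compounds whose cell count with miR-34 switched on is under 0.7 times the count with it off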); details: A549 miR-34 inducible, Hoechst nuclei count, 48 h
# [14] = viability rescue of complex I mutant cybrids, primary screen, cell-based, galactose medium, ATP luminescence (AID 1645843); details: complex I mutant cybrid cells, 72 h, stronger effect = higher value;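 also: positive z means more ATP and so rescue of galactose-driven cybrid death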
# [15] = liver-stage malaria parasite growth inhibition, primary screen, cell-based, HepG2, luciferase luminescence, HepG2 viability (AID 624349; in the data active = parasite load remaining mostly below about 12%, no sharp cut-off; inactive = mostly above about 10%;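 also: 100% = mean of DMSO negative control wells on the same plate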); details: P. berghei liver stage in HepG2, luciferase luminescence, concentration not given here; parasite load remaining: stronger effect = lower value; viability: measured here: HepG2 viability without parasites
# [16] = survival rescue of mitochondrial mutant cells in low glucose, primary screen, MELAS cybrids, Rieske KO mouse fibroblasts, CellTiter-Glo (AID 1508586;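 active = mean z-score across replicates of 1.96 or higher in either the MELAS or the Rieske mutant cell line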;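 also: z relative to plate mean and SD of compound and empty wells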)
# [17] = growth inhibition of DIPG glioma cells, dose response, cell-based, SU-DIPG-XVII, MIPE5.0, CellTiter-Glo, qHTS (AID 1347060; cut-off not given, nearly all actives have AC50 up to about 26 µM); details: SU-DIPG-XVII viability, CellTiter-Glo ATP luminescence
# [18] = stronger effect = lower value, cell number ratio, induced over uninduced
# [19] = measured here: relative caspase fold change +Dox/-Dox
# [20] = measured here: total cells with miR-34 induction, stronger effect = lower value
# [21] = measured here: total cells without miR-34 induction
# [22] = MELAS cybrid survival, CellTiter-Glo 48 h, stronger effect = higher value
# [23] = Rieske KO mouse fibroblast survival, CellTiter-Glo 72 h
smiles,measurement,setting,value
Cn1ccc2cc3c(cc21)CCN3C(=O)Nc1cccnc1,nuclear beta-catenin stimulation,[1]; at 10 µM,0.8% (inactive)
same,nuclear beta-catenin stimulation,"[1]; stimulation, at 2 µM",-1.3%
same,insulin secretion stimulation,[2],-1.4% (inactive)
same,viability decrease,[3],-4.4% (inactive)
same,tube area decrease,[4],-4.4% (active)
same,GLP1 secretion stimulation,[5],0.1% (inactive)
same,inhibition of viability,[6],24.2% (inactive)
same,viability decrease (inhibition),[7],12.7% (inactive)
same,viability decrease (inhibition),[8],-22.3% (inactive)
same,remaining activity,[9],117% (inactive)
same,AC50,[10],14.8 µM (active)
same,outcome,[11],inactive
same,outcome,[12],inactive
same,fold change,[13]; [18],1.01 (inactive) and 0.974 (inactive)
same,fold change,[13]; [19],1.08 and 0.723
same,cell count,[13]; [20],11100 and 8340
same,cell count,[13]; [21],11000 and 8560
same,z-score,[14],1.23 (inactive) and 0.545 (inactive)
CN=C(NC#N)NCCSCc1csc(N=C(N)N)n1,parasite load remaining,[15],42.8% (inactive)
same,viability,[15],132%
same,nuclear beta-catenin stimulation,[1]; at 10 µM,-0.6% (inactive)
same,nuclear beta-catenin stimulation,"[1]; stimulation, at 2 µM",-1.8%
same,insulin secretion stimulation,[2],0.3% (inactive)
same,viability decrease,[3],5.8% (inactive)
same,tube area decrease,[4],14.5% (inactive)
same,GLP1 secretion stimulation,[5],0% (inactive)
same,inhibition of viability,[6],-2.7% (inactive)
same,viability decrease (inhibition),[7],-14.2% (inactive)
same,viability decrease (inhibition),[8],-5.4% (inactive)
same,remaining activity,[9],91.8% (inactive)
same,fold change,[13]; [18],0.914 (inactive) and 0.897 (inactive)
same,fold change,[13]; [19],0.888 and 0.977
same,cell count,[13]; [20],8420 and 9980
same,cell count,[13]; [21],9210 and 11100
same,z-score,[16]; [22],-0.55 (inactive)
same,z-score,[16]; [23],-0.51
same,z-score,[14],0.35 (inactive) and 0.345 (inactive)
CC1(c2ccccc2)OC(C(=O)O)=CC1=O (stereo not given),nuclear beta-catenin stimulation,[1]; at 10 µM,0.9% (inactive)
same,nuclear beta-catenin stimulation,"[1]; stimulation, at 2 µM",1.2%
same,insulin secretion stimulation,[2],0.9% (inactive)
same,viability decrease,[3],1.95% (inactive)
same,tube area decrease,[4],0.2% (inactive)
same,GLP1 secretion stimulation,[5],1.1% (inactive)
same,inhibition of viability,[6],-7.4% (inactive)
same,viability decrease (inhibition),[7],4.5% (inactive)
same,viability decrease (inhibition),[8],4.95% (inactive)
same,remaining activity,[9],122% (inactive)
same,fold change,[13]; [18],0.98 (inactive)
same,fold change,[13]; [19],0.832
same,cell count,[13]; [20],9820
same,cell count,[13]; [21],10000
same,z-score,[14],-0.34 (inactive)
CN(C(=O)c1c(O)c2ccccc2n(C)c1=O)c1ccccc1,nuclear beta-catenin stimulation,[1]; at 10 µM,0.7% (inactive)
same,nuclear beta-catenin stimulation,"[1]; stimulation, at 2 µM",0.9%
same,insulin secretion stimulation,[2],4.4% (inactive)
same,viability decrease,[3],2.2% (inactive)
same,tube area decrease,[4],-6.9% (inactive)
same,GLP1 secretion stimulation,[5],0.6% (inactive)
same,inhibition of viability,[6],-2.7% (inactive)
same,viability decrease (inhibition),[7],1.1% (inactive)
same,viability decrease (inhibition),[8],-45.2% (inactive)
same,remaining activity,[9],121% (inactive)
same,outcome,[17],inactive
same,outcome,[12],inactive
same,fold change,[13]; [18],0.967 (inactive)
same,fold change,[13]; [19],0.749
same,cell count,[13]; [20],8780
same,cell count,[13]; [21],9070
same,z-score,[14],-0.335 (inactive)
CCn1ccnc1CC1COc2ccccc2O1 (stereo not given),nuclear beta-catenin stimulation,[1]; at 10 µM,1.8% (inactive)
same,nuclear beta-catenin stimulation,"[1]; stimulation, at 2 µM",0.3%
same,insulin secretion stimulation,[2],-3.2% (inactive)
same,viability decrease,[3],-16.7% (inactive)
same,tube area decrease,[4],-3.6% (inactive)
same,GLP1 secretion stimulation,[5],0% (inactive)
same,inhibition of viability,[6],1.63% (inactive)
same,viability decrease (inhibition),[7],7.7% (inactive)
same,viability decrease (inhibition),[8],-5.9% (inactive)
same,remaining activity,[9],82.4% (inactive)
same,fold change,[13]; [18],1.08 (inactive) and 0.969 (inactive)
same,fold change,[13]; [19],1.15 and 0.987
same,cell count,[13]; [20],10600 and 8940
same,cell count,[13]; [21],9870 and 9220
same,z-score,[14],0.675 (inactive) and 1.33 (inactive)
COCC(=O)O[C@]1(CCN(C)CCCc2nc3ccccc3[nH]2)CCc2cc(F)ccc2[C@@H]1C(C)C,nuclear beta-catenin stimulation,[1]; at 10 µM,14.4% (inactive)
same,nuclear beta-catenin stimulation,"[1]; stimulation, at 2 µM",-2.2%
same,insulin secretion stimulation,[2],3.5% (inactive)
same,viability decrease,[3],107% (active)
same,tube area decrease,[4],67.6% (active)
same,GLP1 secretion stimulation,[5],20.1% (active)
same,inhibition of viability,[6],110% (active)
same,viability decrease (inhibition),[7],130% (active)
same,viability decrease (inhibition),[8],101% (active)
same,remaining activity,[9],86.1% (inactive)
same,fold change,[13]; [18],0.582 (active) and 1.03 (inactive)
same,fold change,[13]; [19],0.681 and 1.08
same,cell count,[13]; [20],108 and 550
same,cell count,[13]; [21],186 and 534
same,z-score,[14],-1.29 (inactive) and -0.675 (inactive)
CC1(CN2CCC(n3c(=O)[nH]c4ccccc43)CC2)OCc2ccccc2-n2cccc21 (stereo not given),nuclear beta-catenin stimulation,[1]; at 10 µM,2.3% (inactive)
same,nuclear beta-catenin stimulation,"[1]; stimulation, at 2 µM",2%
same,insulin secretion stimulation,[2],-3.4% (inactive)
same,viability decrease,[3],78.6% (active)
same,tube area decrease,[4],7.2% (inactive)
same,GLP1 secretion stimulation,[5],3.3% (inactive)
same,inhibition of viability,[6],113% (active)
same,viability decrease (inhibition),[7],146% (active)
same,viability decrease (inhibition),[8],101% (active)
same,remaining activity,[9],97.5% (inactive)
same,outcome,[11],inactive
same,outcome,[12],inactive
same,fold change,[13]; [18],0.899 (inactive)
same,fold change,[13]; [19],1.14
same,cell count,[13]; [20],6010
same,cell count,[13]; [21],6680
same,z-score,[14],-0.665 (inactive)
COCCOC(=O)C1=C(C)NC(C)=C(C(=O)OC/C=C/c2ccccc2)C1c1cccc([N+](=O)[O-])c1 (stereo not given),parasite load remaining,[15],41.2% (inactive)
same,viability,[15],106%
same,nuclear beta-catenin stimulation,[1]; at 10 µM,2.6% (inactive)
same,nuclear beta-catenin stimulation,"[1]; stimulation, at 2 µM",0.8%
same,insulin secretion stimulation,[2],-0.8% (inactive)
same,viability decrease,[3],77.2% (active)
same,tube area decrease,[4],104% (active)
same,GLP1 secretion stimulation,[5],-1.2% (inactive)
same,inhibition of viability,[6],77% (active)
same,viability decrease (inhibition),[7],87.1% (active)
same,viability decrease (inhibition),[8],86.4% (active)
same,remaining activity,[9],100% (inactive)
same,fold change,[13]; [18],1.33 (inactive) and 0.874 (inactive) and 0.908 (inactive)
same,fold change,[13]; [19],0.592 and 1.2 and 1.19
same,cell count,[13]; [20],2620 and 3270 and 8480
same,cell count,[13]; [21],1970 and 3740 and 9340
same,z-score,[16]; [22],0.948 (inactive) and 0.937 (inactive)
same,z-score,[16]; [23],1.43 and 0.674
same,z-score,[14],-1.04 (inactive) and -0.7 (inactive) and -0.745 (inactive)
CC[N+](CC)(CCNC(=O)C(=O)NCC[N+](CC)(CC)Cc1ccccc1Cl)Cc1ccccc1Cl,nuclear beta-catenin stimulation,[1]; at 10 µM,0.3% (inactive)
same,nuclear beta-catenin stimulation,"[1]; stimulation, at 2 µM",3.3%
same,insulin secretion stimulation,[2],0.9% (inactive)
same,viability decrease,[3],-14.5% (inactive)
same,tube area decrease,[4],-8.9% (inactive)
same,GLP1 secretion stimulation,[5],2.4% (inactive)
same,inhibition of viability,[6],2.83% (inactive)
same,viability decrease (inhibition),[7],6.4% (inactive)
same,viability decrease (inhibition),[8],-9.9% (inactive)
same,remaining activity,[9],122% (inactive)
same,fold change,[13]; [18],0.939 (inactive)
same,fold change,[13]; [19],1.05
same,cell count,[13]; [20],8990
same,cell count,[13]; [21],9570
same,z-score,[14],0.25 (inactive)
